Rows were chosen to be rich in hits. Some 21% of all compounds tested hit in one or more screens of this group.
HCV inh: qHTS Assay for Inhibitors of Hepatitis C Virus (HCV). Huh7.5.1 HCVcc-Cre infection, luciferase reporter, 44 h. Potency, µM (titrated, usually from 41.8 µM), for inactives: at the top dose activity change, negative = inhibition, usual class: inhibitors. hit rate 3.4% among 340,000; note: potency is the fitted concentration of half-maximal effect; % is set by controls: 0 for no effect and ±100 for the full control effect
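Whole-lifecycle infectious HCVcc-Cre system; cells 1,000/well, compound then virus (~0.5 moi) added 4 h after plating, 44 h culture. Luciferase read 15 sec following 15 min substrate incubation, room temp.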
Pf growth 48h: Primary qHTS for delayed death inhibitors of the malarial parasite plastid, 48 hour incubation; P. falciparum luciferase growth in erythrocytes, 48 h; Potency, µM (titrated, usually from 28.7 µM), inactives show at the top dose activity change, negative = inhibition, hits mostly inhibitors; hit rate 5.9% among 310,000; note: potency is the fitted concentration of half-maximal effect; % is set by controls: 0 for no effect and ±100 for the full control effect
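Read-out is firefly luciferase luminescence from an integrated reporter in P. falciparum, so falling signal marks reduced parasite growth. Infected erythrocytes were at 2% hematocrit and 0.1% parasitemia (final) in Albumax-supplemented RPMI 1640.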
Cycloheximide cs: Cycloheximide Counterscreen for Small Molecule Inhibitors of Shiga Toxin | hit rate 12% among 300,000 | cell reporter, cycloheximide protein synthesis inhibition counterscreen | max response, %; in the data active = max response mostly above about 13%, no sharp cut-off; inactive = mostly below about 14%; note: read at 38.3 µM for the half of the compounds with a filed dose; 0% is about no effect
Pf growth 96h: Primary qHTS for delayed death inhibitors of the malarial parasite plastid, 96 hour incubation; Potency, µM (series often up to 28.7 µM), inactives show at the top dose activity change, negative = inhibition, actives largely listed as inhibitors; hit rate 6.9% among 320,000; P. falciparum luciferase reporter growth, 96 h; note: potency is the fitted concentration of half-maximal effect; % is set by controls: 0 for no effect and ±100 for the full control effect
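Infected RBCs, 2% Hct / 0.05% parasitemia final; luciferase-reporter P. falciparum; cpd 96 h, 37 C, 5% CO2; luciferase detection reagent; luminescence.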
Shiga toxin inh: A qHTS for Small Molecule Inhibitors of Shiga Toxin. Vero cells, Shiga toxin protein synthesis inhibition reporter. inhibition, % at 38.7 µM. hit rate 9.2% among 290,000. AID 2315, 2010; in the data active = inhibition mostly above about 28%, no sharp cut-off; inactive = mostly below about 43%; note: 0% is about no effect
AMA1 RON2 block: qHTS for Inhibitors of AMA1-RON; Towards Development of Antimalarial Drug Lead: Primary Screen; AlphaScreen AMA1-biotinylated RON2 peptide binding; Potency, µM (highest dose often 58.2 µM), for the others: at the highest dose activity change, negative = inhibition, usual class: inhibitors; AID 720542, 2013; hit rate 0.2% among 360,000; Plasmodium falciparum AMA1 (3D7) - RON2 peptide interaction;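 note: potency is the fitted concentration of half-maximal effect; 0% = vehicle wells and -100% = peptide control; nearly all actives have a fitted effect of over 45% in size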
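AMA1 (3D7) with his tag at 25 nM final met compounds first, then biotinylated RON2 peptide at 25 nM; detection used donor plus acceptor beads, 10 µg/mL apiece, read by AlphaScreen after 30 min at room temperature.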
* hit, by the source's call; ? = inconclusive; nt = not tested or not shown; + = active, no number; ! = a repeat was not active; [ ] = remark or other dose. Unless noted, calls come from the whole dose curve; as a rule, active = well fitted curve in the direction sought with a large enough effect; inconclusive = small, poorly fitted or top-dose-only effect, or another doubt; inactive = no such curve, though single readings can be large; an effect the other way counts as inactive or inconclusive.

SMILES	HCV inh	Pf growth 48h	Cycloheximide cs	Pf growth 96h	Shiga toxin inh	AMA1 RON2 block
CC(=O)c1ccc(NS(=O)(=O)c2c(C)cc(C)cc2C)cc1	1%	3%	38*	31%	73*	-10%
COc1ccc(C(=O)N2CCSCC2)cc1OC1CCN(C(C)=O)CC1	10%	15%	6	8%	-24	-14%
CNC(=O)c1cc(C(=O)c2ccc(F)cc2C(F)(F)F)c[nH]1	-24%	-8%[0.00184 µM]	-5	5%	-12	-6%
CCOc1ccccc1N1CCN(C(=O)c2c(Cl)cnn2C)CC1	-21%	-5%	-1	22%	-5	4%
N=C1SC(c2ccccc2)C(=O)N1c1ncc(Cc2ccccc2Cl)s1 (stereo unspecified)	-18%	?	2	?	10	74%
O=C1NC(=O)C(Cc2ccc(OCCN3COc4ccccc4C3=O)cc2)S1 (stereo unspecified)	nt	nt	25*	nt	9	nt
CC1CCN(C(=O)CN2C(=O)C(=O)N(C)C2=O)c2ccccc2S1 (stereo unspecified)	-8%	19%	nt	26%	nt	4%
c1ccc2c(c1)Sc1ccccc1-n1cnnc1-2	7%	?	-1	9.3µM*	-8	11%
Cc1cc(C)cc(OCC(=O)N2CCN(c3ncccn3)CC2)c1	-16%	nt	nt	nt	nt	1%
CCSc1nnc([C@@H](N)Cc2c[nH]c3ccccc23)o1	0%	-6%	13	-10%	13	-1%
O=C(NCCNC(=O)c1ccc(-c2ccc(Cl)c(Cl)c2)o1)c1cnccn1	?	-19%	-2	?	11	0%
O=C1CC(=O)Nc2cc(S(=O)(=O)N3CCN(c4ccc([N+](=O)[O-])cc4)CC3)ccc2N1	-3%	12%	12	-21%	-3	-15%
C=C1C(C(=O)Nc2ccccc2)C1C(=O)Nc1ccccc1 (stereo unspecified)	-2%	0%	-1	-1%	-8	3%
O=S(=O)(c1ccccc1)c1nc(-c2ccccc2)oc1N1CCCCC1	?	nt	24*	12%	77*	6%
O=C(CN1C(=O)C2C3C=CC(C3)C2C1=O)NCCc1ccccc1 (stereo unspecified)	1%	21%	15*	37%	10	0%
Cc1nnc(SCc2ccc(Cl)c(Cl)c2)s1	0%	32%	14*	-86%	22	34%
O=C(NCc1ccccc1)c1c[nH]c2ccc(F)cc2c1=O	-25%	?	-2	?	-22	2%
CSc1nc(N)nc(SCC(=O)Nc2ccc(Cl)cc2)c1C#N	?	-8%	20*	-13%	43*	-13%
Cc1ccc2[nH]cc(CCNC(=O)C3CCCO3)c2c1 (stereo unspecified)	7%	4%	-1	-19%	-1	-1%
CCOC(=O)N1CCN(C(=O)CSCC(=O)Nc2nc(-c3ccc(-c4ccccc4)cc3)cs2)CC1	5.6µM*	?	32*	10µM*	+	-3%
CCOC(=O)c1c(CN(C)C)n(-c2ccc(C)cc2)c2cc(Br)c(O)cc12	?	0.74µM*	-6	0.33µM*	-9	-9%
COc1ccc(C(=O)c2coc3ccc(O)c(CN4CCOCC4)c23)cc1	?	?	13*	-25%	38*	-6%
O=C(NNC(=O)c1ccccc1O)c1ccc(Cl)cc1	-25%	84%	33*	243%	48*	74%
CC(=O)NC(c1ccccc1)c1nc(-c2cc3ccccc3o2)cs1 (stereo unspecified)	nt	nt	nt	nt	nt	1%
CCOC(=O)[C@]12CCC=C1N(Cc1ccccc1)C(=O)[C@H](CC(=O)NCCCN1CCCC1=O)C2	nt	nt	nt	nt	nt	-10%
SMILES	HCV inh	Pf growth 48h	Cycloheximide cs	Pf growth 96h	Shiga toxin inh	AMA1 RON2 block
CC(C)OCCCNC1=C(Cl)C(=O)c2ccccc2C1=O	-4%	2.9µM*	49*	4.1µM*	66*	20µM*
Cc1cc(NS(=O)(=O)c2ccc(NC(=O)Nc3cccc(Cl)c3)cc2)no1	29%	39%	1	9%	4	-2%
Cc1ccc(-c2ccc(=O)n(CCC(=O)N3CCN(c4cccc(C)c4)C(C)C3)n2)cc1 (stereo unspecified)	?	?	-4	12%	-4	-4%
Cc1cc(OC(=O)Nc2ccccc2)ccc1Cl	nt	nt	nt	nt	nt	-1%
CCOC(=O)c1ccc(Nc2ncnc3c2cnn3C)cc1	-30%	?	0	?	6	-4%
COc1ccc(C(=O)CNc2ccc(C)cc2C)cc1	-9%	78%	25*	62%	29	?
COc1cc(-c2nnc(SCC(=O)c3cc(C)n(CC4CCCO4)c3C)o2)cc(OC)c1OC (stereo unspecified)	?	8.3µM*	64*	-19%[5.75 µM]	+	-6%
O=C(NC(=S)NCCN1CCOCC1)c1ccccc1	2%	10%	12	?	43	16%
O=C(NC1CCN(Cc2ccccc2)CC1)c1cccc(NS(=O)(=O)c2ccc(Br)cc2)c1	11µM*	nt	nt	nt	nt	-17%
O=C(N/N=C\c1ccc(COc2ccc([N+](=O)[O-])cc2)o1)c1ccc(Cl)cc1	?	-6%	-1	nt	21	27%
CN(C)c1ccc2c(c1)N=C(c1ccco1)OP2(=S)N1CCOCC1 (stereo unspecified)	-2%	59%	31*	-5%	77*	-10%
COc1ccc2[nH]c3c(c2c1)CCN1C(=O)C(CC(=O)NC/C=C(\C)CCC=C(C)C)C[C@H](C(=O)N(C(C)C)C(C)C)[C@@]31C (stereo partly specified)	6.3µM*	nt	nt	nt	nt	?
CCC(=O)Nc1nc2n(n1)C(c1ccc(OC)cc1)C=C(c1ccccc1)N2 (stereo unspecified)	nt	nt	9	?	10	nt
N=c1cc(C2(O)CCCCC2)n2c(nc3ccccc32)s1	-5%	76%	48*	?	89*	18%
O=C(CCCC(=O)OCC(F)(F)C(F)F)Nc1ccccc1F	4%	?	-3	?	-8	0%
CCOP(=O)(OCC)c1nc(-c2ccc(F)cc2)oc1NCc1ccccc1	-26%	?	-1	?	-19	-2%
COc1ccccc1NCC(=O)c1ccc(C)c(C)c1	13%	29%	16*	5%	nt	-4%
O=C(NNC(=O)c1ccccc1O)c1cccc(Br)c1	?	82%	25*	3%	51*	89%

Screening data as filed in PubChem.
